SMILES strings stand for the structures. In all, about 1,400 compounds went through this assay and about 940 (67%) were called active. Roughly 27% stayed inconclusive and do not appear here. So high a share suggests a set chosen from earlier hits. These entries were drawn from the full list. Unmarked numbers belong to inactive results. Calls come from the whole dose curve.

Here are results for 49 compounds from PubChem BioAssay AID1347046 (National Center for Advancing Translational Sciences (NCATS), 2019).
Potency is the fitted concentration of half-maximal effect.

Sequence of Atrial natriuretic peptide receptor 2 (Homo sapiens) (P20594 whole entry, looked up): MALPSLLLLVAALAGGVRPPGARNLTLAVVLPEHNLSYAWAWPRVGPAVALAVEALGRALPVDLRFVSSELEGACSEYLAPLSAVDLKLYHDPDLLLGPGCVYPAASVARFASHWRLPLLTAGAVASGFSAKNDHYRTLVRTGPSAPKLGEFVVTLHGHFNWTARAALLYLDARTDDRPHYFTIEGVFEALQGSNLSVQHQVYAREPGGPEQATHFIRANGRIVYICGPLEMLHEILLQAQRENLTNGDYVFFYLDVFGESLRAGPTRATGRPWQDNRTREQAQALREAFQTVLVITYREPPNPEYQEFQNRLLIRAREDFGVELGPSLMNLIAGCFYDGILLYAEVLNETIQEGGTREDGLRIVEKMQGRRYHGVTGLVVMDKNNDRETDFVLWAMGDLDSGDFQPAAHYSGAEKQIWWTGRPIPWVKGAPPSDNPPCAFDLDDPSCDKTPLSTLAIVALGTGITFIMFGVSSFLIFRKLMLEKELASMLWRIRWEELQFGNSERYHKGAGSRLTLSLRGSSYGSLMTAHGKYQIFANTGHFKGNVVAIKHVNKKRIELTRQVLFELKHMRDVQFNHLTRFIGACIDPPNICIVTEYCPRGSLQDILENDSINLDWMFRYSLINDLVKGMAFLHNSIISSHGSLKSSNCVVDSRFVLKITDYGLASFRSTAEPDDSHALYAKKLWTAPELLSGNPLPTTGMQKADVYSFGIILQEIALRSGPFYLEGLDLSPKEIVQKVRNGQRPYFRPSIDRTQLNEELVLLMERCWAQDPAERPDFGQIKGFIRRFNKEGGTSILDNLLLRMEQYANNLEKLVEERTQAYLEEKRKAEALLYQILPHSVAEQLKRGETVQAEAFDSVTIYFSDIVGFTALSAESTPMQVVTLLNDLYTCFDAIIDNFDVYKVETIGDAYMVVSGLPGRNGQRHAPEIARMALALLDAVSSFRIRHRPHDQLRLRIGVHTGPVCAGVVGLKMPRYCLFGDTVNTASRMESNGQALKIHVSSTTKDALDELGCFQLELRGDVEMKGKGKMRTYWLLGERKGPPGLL

The target of this assay is Atrial natriuretic peptide receptor 2 (Homo sapiens) (UniProt P20594). Nature of the assay: Natriuretic polypeptide receptor (hNpr2) antagonism - Subtype selectivity assay. Note: nearly all actives have a fitted effect of over 70% in size. The settings on record: HEK293 hNpr2 GloSensor cGMP luminescence, CNP-stimulated; series mostly up to 57.6 µM; activity change, negative = inhibition: at the top concentration. How it is done:
F. Fan, B. F. Binkowski, B. L. Butler, P. F. Stecha, M. K. Lewis, K. V. Wood, Novel genetically encoded biosensors using firefly luciferase. ACS Chem Biol 3, 346-351 (2008).
PROTOCOL TABLE (as described by Inglese J, Shamu CE and Guy RK. 2007) SEQUENCE No. (e.g., 1, 2, 3, etc.); PARAMETER (e.g., Cells, Incubation, Reagent, etc.); VALUE and DESCRIPTION. 1. Cells. Seed 1500 HEK293 cGMP-sensor cells expressing hNpr2 per well in 4uL into Greiner 1536-well white/solid bottom high base, TC plates. 2. Incubation. Incubate plated cells at 37C in 5% CO2, 95% RH overnight. 3. Reagent. Add 1uL per well GloSensor reagent from Promega (2% final concentration) or CO2 independent media vehicle control to respective columns of Greiner 1536-well plates. 4. Incubation. Incubate plated cells at ambient temperature for 2 h., protect from light. 5. Compounds. Library compounds and DMSO vehicle control added at 23nL per well, transferred by Pin Tool. 6. Incubation. Incubate plated cells for 30 min. at ambient temperature, protect from light. 7. Detector. GloSensor baseline pre-read luminescence measured using CCD-based camera (Viewlux). 8. Compound. Add 1uL of hNppC peptide to 1 nM final concentration to stimulate hNpr2 or CO2 independent media as vehicle control. 9. Incubation. Incubate treated cells at ambient temperature for 20 min., protect from light. 10. Detector. GloSensor post-hNppC luminescence measured using CCD-based camera (Viewlux). NOTES (numbers refer to Sequence numbers above) 1. HEK293 cells expressing hNpr2 and GIP/pGS-40F were grown to 85-95% confluence (48-72 h) in T175 culture flasks (CO2 independent media supplemented with 10% FBS, 1% Pen/Strep antibiotics, and 1 ug/mL puromycin). Trypsinize and harvest cells from T175 culture flasks and filter through 40 um cell strainer. Cells counted with Invitrogen Countess (30,000,000 - 50,000,000 cells/flask). Cells diluted to a final concentration of 375 cells/uL in CO2 independent media and a Millipore multidrop used to dispense 1500 cells per well (4uL/well) into 13 1536-well Greiner White/Solid bottom, high base tissue-culture treated (TC) plates and one Aurora 1536-well Black/Clear bottom, low base, TC plate (for visual inspection of cell health throughout the duration of the assay). 2. Cells incubated for 24 h. at 37C in 95% RH incubator with metal lid having gas-exchange holes. 3. Prepare GloSensor Reagent (Promega): Reconstitute GloSensor luciferase substrate by adding 8.2mL Hepes buffer to 250mg substrate, mix well, protect from light and stored at -80C. Prepare a fresh 12% GloSensor solution in CO2 independent supplemented plating media (see above). Mix well and store at ambient temperature, protected from light. 1uL 12% GloSensor Luciferase Reagent added (2% final concentration) to respective columns of 13 x 1536-well Greiner plate with BioRaptr, 1uL CO2 independent plating media added to respective columns as vehicle control with BioRaptr. 4. Cells incubated for 2 h. at ambient temperature, protected from light with metal lid having gas-exchange holes. 5. 23nL of library compounds or DMSO vehicle control transferred to 13 Greiner white/solid bottom high base, TC plates in 11 interplate 1:3 titrations (see Yasgar, A. et al. 2008) with Pintool. 6. Cells incubated for 30-50 min. at ambient temperature protected from light with metal lid having gas-exchange holes. 7. Read cellular baseline GloSensor luminescence in presence of test library compounds on the ViewLux [Exposure = 10 s.; Gain = High; Speed = Slow; and Binning = 2X.] 8. hNppC peptide agonist solution prepared at 1 mM (in H2O) stock concentration. From this a working dilution was prepared at 6 nM in CO2 Independent media. 1uL of 6 nM hNppC agonist (1 nM final concentration) or CO2 Independent media vehicle control dispensed into respective columns of 13 x Greiner 1536-well white/solid bottom, tissue culture plates with BioRaptr. 9. Cells incubated for 20 min. at ambient temperature, protected from light with metal lid having gas-exchange holes. 10. […]
As for `Cc1c[nH]c(CN2CCCC(CCc3ccc(F)cc3F)C2)c(C)c1=O` (centres undefined), the Potency is 3.85 µM (active).

With `O=c1[nH]c(C2CCCN(Cc3ccccn3)C2)nn1-c1ccc(Cl)cc1` (centres undefined), the Potency was 10.9 µM (active).

With `CN1CCN(C(=O)C(C)(C)Oc2nn(Cc3cccc(Cl)c3)c3ccccc23)CC1`, the Potency was 19.8 µM (active).

On to `Cc1ccc(OCc2nc(C3CCN(C(=O)CCc4nc5ccc(Cl)cc5[nH]4)CC3)no2)cc1`, for which the Potency is 24.3 µM (active).

For the compound `O=C(c1ccccc1)N1CCNc2cnc(Nc3cccc(C(F)(F)F)c3)nc2C1`, the Potency was 28 µM (active).

For `Cc1cc(N2CCCC(Cn3cc(Cc4ccccc4)nn3)C2)nc(N)n1` (centres undefined), the Potency is 9.68 µM (active).

For the compound `COc1cccc(-c2noc(CC3CCN(C(=O)c4ccc(F)cc4)CC3)n2)c1`, the Potency is 6.11 µM (active).

As for `O=C(Cc1c[nH]c2ncc(-c3ccccc3F)cc12)N1CCOCC1`, the Potency was 15.7 µM (active).

Consider `O=C1c2cnc(-c3ccc(Cl)cc3)nc2OCCN1Cc1ccccc1`, for which the Potency was 35.3 µM (active).

Take `CCN(CCCNC(=O)c1nnn2cc(-c3ccccc3)[nH]c(=O)c12)c1ccccc1`: the “activity change, negative = inhibition” value was -25.7%.

`Cc1cccc(CN2CCc3nc(C(=O)Nc4ccc(Cl)cc4)oc3CC2)c1`: the Potency was 12.5 µM (active).

`C1CCC(COCCc2noc(C3CNC3)n2)C1`: the Potency was 21.7 µM (active).

For `O=C1Nc2ccccc2CN(Cc2ccccc2)C12CCNCC2`, the Potency is 17.2 µM (active).

In the case of `O=C(c1ccccn1)N1CC(Oc2ccc(-c3noc(C4CC4)n3)cc2)C1`, the Potency is 19.3 µM (active).

Take `Cc1ccc2c(c1)nc1n2[C@@H](CNS(=O)(=O)c2ccccc2)COC1`: the Potency is 31.4 µM (active).

Turning to `COc1ccc(C(=O)N2CCC(n3cc(-c4nc(C(C)C)no4)nn3)CC2)cc1F`, the “activity change, negative = inhibition” value is -20.8%.

Take `O=[S+]1([O-])NCC2(CCCN(Cc3ccc(C(F)(F)F)cc3)C2)Oc2ncccc21` (centres undefined): the Potency is 15.3 µM (active).

As for `COc1ccccc1Nc1cnc2ccc(N(C)Cc3cccnc3)nn12`, the Potency was 28 µM (active).

Regarding `COc1ccc(OCC2(C)COc3ccc(C(=O)Nc4cccnc4)cc3N2)cc1` (centres undefined), the Potency was 35.3 µM (active).

Regarding `O=C(c1ccccc1)N1CCC(C(=O)N2CCC(Cc3nc(-c4ccc(F)cc4)no3)CC2)CC1`, the Potency was 19.3 µM (active).

For `COc1cccc(NC(=O)Cn2c(N(C)Cc3ccccc3)nc(C)cc2=O)c1`, the Potency was 12.2 µM (active).

Regarding `O=C(c1ccc(F)cc1Cl)N1CCC(n2cc(-c3nc(-c4ccccc4)no3)nn2)C1` (centres undefined), the Potency was 5.44 µM (active).

For the compound `O=C(c1cc(F)ccc1Cl)N1CCN(c2cc(-c3ccc(F)cc3)[nH]n2)CC1`, the Potency is 24.3 µM (active).

Turning to `COc1ccc(-c2noc(CC3CCN(C(=O)CC4CCCCC4)CC3)n2)cc1`, the Potency is 12.2 µM (active).

For `COc1ccc(CC(=O)N2CCC(Cc3nc(-c4ccccc4)no3)CC2)cc1OC`, the Potency was 15.3 µM (active).

On to `Cc1nc(-c2ccncc2)ncc1C(C)Nc1ncnc(C)c1C` (centres undefined), for which the Potency was 17.2 µM (active).

For `COc1ccc(-c2noc(CC3CCN(C(=O)Cc4ccc(OC)c(OC)c4)CC3)n2)cc1`, the Potency is 5.44 µM (active).

As to `COc1ccc(CCNC(=O)c2noc(-c3ccc(C)cc3)n2)cc1OC`, the Potency was 21.7 µM (active).

For `Cc1ccc2nc(C3CCCN(Cc4ccc(C#N)cc4)C3)[nH]c(=O)c2c1` (centres undefined), the Potency is 24.3 µM (active).

For `COc1cccc(CNC(=O)Cn2c(N(C)Cc3ccccc3)nc(C)cc2=O)c1OC`, the Potency was 27.3 µM (active).

Regarding `Cc1noc(C)c1-c1cc(-c2ccccc2Oc2ccccc2)cn2cncc12`, the Potency is 11.1 µM (active).

On to `CN(C)CCNC(=O)C(C)(C)Oc1nn(Cc2cccc(Cl)c2)c2ccccc12`, for which the Potency is 31.4 µM (active).

Regarding `Cc1nn2c(c1-c1ccccc1-c1ccccc1)N(CC1CC1)CCC2`, the Potency is 3.14 µM (active).

In the case of `O=C1NCN(Cc2ccc(Cl)cc2)C12CCN(Cc1ccccc1)CC2`, the Potency was 19.3 µM (active).

For the compound `O=C(c1ccc(F)cc1F)N1CCN(c2cc(-c3ccc(Cl)cc3)[nH]n2)CC1`, the Potency was 19.3 µM (active).

As for `OC1(Cc2cc(-c3ccccc3)no2)CCN(c2ncncn2)CC1`, the Potency was 8.62 µM (active).

`O=C(c1ccc(Cl)cc1)N1CCCC(n2cc(-c3nc(-c4ccccc4)no3)nn2)C1` (centres undefined): the Potency is 21.7 µM (active).

Take `CC(C)(C)c1csc(NC(=O)c2ccc3c(c2)OCCN(C2CCC2)C3)n1`: the Potency was 35.3 µM (active).

On to `COc1ccc(C2Cn3nnc(C(=O)N4CCN(C(=O)c5cccc(Cl)c5)CC4)c3CO2)cc1` (centres undefined), for which the Potency was 15.3 µM (active).

For `CC(C)c1cc(C(=O)N2CCC(n3cc(-c4ccccn4)nn3)CC2)n(C)n1`, the Potency is 19.3 µM (active).

`CN(Cc1csc(-c2ccccc2)n1)c1cc(C2CC(O)C2)nc(N)n1` (centres undefined): the Potency is 3.85 µM (active).

Regarding `O=C(NCC1CC1)c1nc2c(o1)CCN(Cc1cccc(F)c1F)CC2`, the Potency was 28 µM (active).

`Cc1ccc(C(=O)N2CCN(c3cc(-c4ccc(Cl)cc4)[nH]n3)CC2)c(C)c1`: the Potency was 9.68 µM (active).

With `O=C(c1ccc2cc[nH]c2c1)N1CCC2(CC1)N=C(c1ccc(Cl)cc1)NO2`, the Potency is 21.7 µM (active).

With `CCc1ccc(C(=O)N2CCN(c3cc(-c4ccc(F)cc4)[nH]n3)CC2)cc1`, the Potency is 21.7 µM (active).

For `COc1ccc(CN2C(=O)CO[C@H]3CN(Cc4ccc5c(c4)OCO5)C[C@H]32)cc1`, the Potency is 31.4 µM (active).

As for `CC1(C(=O)NCc2ccc3c(c2)OCO3)CCc2cnc(NCc3ccccc3)nc21` (centres undefined), the Potency is 35.3 µM (active).

As for `CC1=NS(=O)(=O)N(C)C=C1C(=O)OCc1nc(-c2ccc(C)cc2)no1`, the Potency was 13.7 µM (active).

With `O=C(NCc1nnc2cc(-c3nc(C4CC4)no3)ccn12)c1ccc(F)cc1Cl`, the Potency is 13.7 µM (active).
